KCNQ2 enhance – enhances the rat KCNQ2 potassium channel | O88943 | CHO-K1 KCNQ2, FluxOR thallium flux fluorescence; hits give high values | B-score at 10 µM | hit rate 0.54% among 310,000 | AID 2239;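 active means fluorescence ratio B-score at least 3 SD of library B-scores, with initial fluorescence B-score within 3 of them, cut at about 5.3 in these data; same plate scores as AID 2156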;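 further: B-score of peak minus minimum over baseline fluorescence ratio after K+ and Tl+ stimulus; positive B-score means potentiation of KCNQ2 with more thallium influx and brighter signal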
KCNQ2 inh – inhibitors of rat KCNQ2 potassium channel. O88943. CHO-K1 KCNQ2, FluxOR thallium flux, 20 min; hits give low values. B-score at 10 µM. hit rate 1.1% among 310,000. AID 2156;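 active means fluorescence ratio B-score at most minus 3 library SDs, with starting brightness B-score within 2 library SDs, cut at about -5.5 in these data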
Kir21 confirm – confirmation of mouse Kir2.1 potassium channel inhibitors | shares compounds with KCNQ2 enhance | Kir2.1-expressing cells, FluxOR thallium flux fluorescence; hits give low values | Tl flux remaining, % of negative control (hits give low values), % at 10 µM | hit rate 41% among 2,300 | AID 2032;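 active means Primary-screen hit whose thallium flux fell at least 3 control SD below untreated wells in both duplicates, with normal baseline fluorescence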;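 further: 0% = blank wells without stimulus and 100% = stimulated no-compound controls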
Target sequence (P35561 whole entry, looked up): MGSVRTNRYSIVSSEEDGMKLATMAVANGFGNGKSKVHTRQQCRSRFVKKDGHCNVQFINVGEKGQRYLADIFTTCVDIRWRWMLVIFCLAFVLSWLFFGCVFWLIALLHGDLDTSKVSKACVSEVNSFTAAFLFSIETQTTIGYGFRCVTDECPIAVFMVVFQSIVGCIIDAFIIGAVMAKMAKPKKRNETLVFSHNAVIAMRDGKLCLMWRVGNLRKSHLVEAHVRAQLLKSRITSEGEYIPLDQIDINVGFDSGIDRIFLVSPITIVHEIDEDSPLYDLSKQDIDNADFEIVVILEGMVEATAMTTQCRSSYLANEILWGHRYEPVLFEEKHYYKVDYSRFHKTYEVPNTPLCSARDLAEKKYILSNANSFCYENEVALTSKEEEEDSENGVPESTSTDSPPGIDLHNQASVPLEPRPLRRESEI
HEK293 Tl flux – counter-screen for Kir2.1 inhibitors: effect in parental HEK293 cells. shares compounds with KCNQ2 enhance. FluxOR thallium flux fluorescence; 0% = unstimulated blank wells. hit rate 19% among 2,300. FluxOR signal as % of negative control (100 = no effect), % at 10 µM. AID 2105;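 active means dye signal at least 3 control SD above or below untreated wells in both duplicates, raw fluorescence within 3, either direction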;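 further: percent is based on the flux ratio of peak minus minimum fluorescence over baseline F0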
CHO-K1 ctr – counter-screen for KCNQ2 potentiators: effect in parental CHO-K1 cells | shares compounds with KCNQ2 enhance | FluxOR thallium flux fluorescence; zero = vehicle mean+3SD, 100% = vehicle-minus-blank window | activity increase over 3SD of controls, % at 10 µM | hit rate 43% among 1,200 | AID 2282;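 active means signal rise of at least 3 SD above the untreated control mean, in both duplicate wells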;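 further: counter screen of KCNQ2 potentiator hits so any rise reflects channel-independent effects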
KCNQ1 sel pot – tests whether KCNQ2 potentiators also act on human KCNQ1; shares compounds with KCNQ2 enhance; AID 2283; hit rate 28% among 1,200; activation over 3SD threshold, % at 10 µM; CHO KCNQ1 stable, FluxOR thallium flux fluorescence; beyond 3SD, as % of vehicle-control signal;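 active means fluorescence ratio rise of at least 3 SD of vehicle wells above their mean, in both replicate wells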;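 further: 0% = vehicle mean plus 3 SD and 100% = vehicle minus unstimulated blank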
KCNQ2 pot confirm – confirmation of rat KCNQ2 potassium channel potentiators; shares compounds with KCNQ2 enhance; CHO-KCNQ2 cells, FluxOR thallium flux fluorescence; potentiation, less the hit threshold, % at 10 µM; hit rate 68% among 1,200;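 active means fluorescence ratio rising 3 SD or more over the vehicle control mean in both replicates, plus primary screen hit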;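 further: peak minus minimum thallium fluorescence divided by baseline after K/Tl stimulus; 0% = vehicle mean plus 3 SD and 100% = vehicle minus unstimulated blank difference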
Kir21 spec – selectivity of KCNQ2 potentiators: effect on mouse Kir2.1 | shares compounds with KCNQ2 enhance | HEK293 Kir2.1, FluxOR thallium flux fluorescence | activity over 3SD threshold, % at 10 µM | hit rate 2% among 1,200 | AID 2345;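 active means fluorescence ratio rise of at least 3 SD above the vehicle-control mean, seen in both replicates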;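 further: 0% = vehicle mean plus 3 SD and 100% = vehicle minus no-stimulus blank window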
KCNQ2 W236L MoA – KCNQ2 potentiators acting on retigabine-insensitive rat KCNQ2 W236L mutant; shares compounds with KCNQ2 enhance; CHO KCNQ2-W236L, automated patch clamp current; current increase over 3SD of negative controls (%), hits give high values, % at 25 µM; hit rate 10% among 940;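 active means current increase at least 3 SD of the untreated controls above them in both duplicate recordings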
The depositor's hits bear a star. Only some compounds are listed: those with a hit (about 1.6% of all), similar ones and a draw of the others.

How did CCC(=NCC1CCCO1)c1c(O)n(-c2ccc(OC)cc2)c(=O)[nH]c1=O (centres undefined) do in these assays?
KCNQ2 inh: inactive

Results for CN[C@@H]1C[C@@H](c2ccc(Cl)c(Cl)c2)c2ccccc21 ?
KCNQ2 inh: inactive; Kir21 confirm: 28%*; HEK293 Tl flux: inactive

What do the screens show for `Oc1ccc(C(=C(Cl)Cl)c2ccc(O)cc2)cc1`?
KCNQ2 enhance: 11*; KCNQ2 inh: inactive; Kir21 confirm: 38%*; HEK293 Tl flux: inactive; CHO-K1 ctr: 47*; KCNQ1 sel pot: -7; KCNQ2 pot confirm: 0.8*; Kir21 spec: -100; KCNQ2 W236L MoA: inactive

What do the screens show for `O=c1[nH]c(O)c(N=Nc2ccc([N+](=O)[O-])cc2)c(=O)[nH]1`?
KCNQ2 inh: inactive

Results for O=c1cccc2n1CC1CNCC2C1 (centres undefined) ?
KCNQ2 enhance: 0.02; KCNQ2 inh: inactive

How did CN1C(=O)C(=Cc2coc3ccccc3c2=O)C(=O)N(C)C1=O do in these assays?
KCNQ2 inh: inactive

What do the screens show for `CCC(=O)N1CC(=O)Nc2ccc(F)cc2C1c1ccc(F)cc1` (centres undefined)?
KCNQ2 enhance: 0.14; KCNQ2 inh: inactive

How did Cc1cccc(CN2CCN(Cc3ccc(Cl)cc3)CC2)c1 do in these assays?
KCNQ2 inh: inactive; Kir21 confirm: 24%*; HEK293 Tl flux: inactive

How did c1ccc(CNCCc2c[nH]c3ccccc23)cc1 do in these assays?
KCNQ2 inh: inactive

How did O=C(CCCN1CCC2(CC1)C(=O)NCN2c1ccccc1)c1ccc(F)cc1 do in these assays?
KCNQ2 enhance: 6*; KCNQ2 inh: inactive; Kir21 confirm: inactive; HEK293 Tl flux: inactive; CHO-K1 ctr: 5.3*; KCNQ1 sel pot: 64*; KCNQ2 pot confirm: 17*; Kir21 spec: -40; KCNQ2 W236L MoA: inactive

How did O=C(N[C@H]1CP(=O)(Oc2ccccc2)O[C@H](COCc2ccccc2)[C@H]1O)C(Cl)(Cl)Cl (some centres undefined) do in these assays?
KCNQ2 inh: inactive

Results for CC1=CC2/C=C(\C)CCC(O)C(O)/C=C/C(=O)C23C(=O)NC(CC(C)C)C3C1C (centres undefined) ?
KCNQ2 inh: inactive; Kir21 confirm: 64%*; HEK293 Tl flux: inactive

How did N#Cc1ccccc1Cn1cc(C(=O)c2cccs2)c2ccccc21 do in these assays?
KCNQ2 inh: inactive

Results for CN1CC(C(=O)c2ccccc2)C(c2ccccc2)C1 (centres undefined) ?
KCNQ2 enhance: 1.2; KCNQ2 inh: inactive

Results for O=C1c2cccc3cccc(c23)C(=O)N1/N=C/c1c(O)n(-c2ccccc2)c(=O)[nH]c1=O ?
KCNQ2 inh: inactive

How did COC(=O)C1=C(c2cc3ccccc3o2)C[C@@H]2CC[C@H]1N2C(=O)N1CCC(O)CC1 do in these assays?
KCNQ2 inh: inactive

What do the screens show for `CCc1c(C)nc(N)nc1N1N=C1SCC#N`?
KCNQ2 enhance: 2.5; KCNQ2 inh: inactive

How did CCOc1cc2c(cc1OCC)-n1cccc1C(c1cc(C)c(OC)cc1C)NC2 (centres undefined) do in these assays?
KCNQ2 inh: inactive

Results for COc1ccc(-[n+]2c(-c3ccccc3)cc(-c3ccccc3)cc2-c2ccccc2)cc1 ?
KCNQ2 enhance: -8.4; KCNQ2 inh: -8.4*; Kir21 confirm: 26%*; HEK293 Tl flux: inactive

How did COC(=O)C1=CO[C@@H](C)[C@@H]2CN3CC[C@]4(C(=O)Nc5ccccc54)[C@@H]3C[C@H]12 do in these assays?
KCNQ2 enhance: 0.01; KCNQ2 inh: inactive

What do the screens show for `O=C(COc1ccc(Br)cc1)N1CCN(C2CCCC2)CC1`?
KCNQ2 inh: inactive

Results for Cc1c2cnn(CC(=O)N3CCC4(CC3)OCCO4)c(=O)c2c(C)n1Cc1cccc(Cl)c1 ?
KCNQ2 enhance: 0.68; KCNQ2 inh: inactive

Source: PubChem BioAssay
